# About 83,000 compounds went through this panel and 20% of them were active in at least one assay; those are over-represented in the sample as a whole.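 Compound tested at a single concentration for 48 hours in 96-well plates; a percent growth value below 10 was scored as active.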 Active and inactive are the calls of the source.
# Tests used:
# Assay in all cases: NCI-60 one-dose screen, 48 h (100 = growth as untreated, 0 = no growth, -100 = all killed)
# SR leukemia = settings: 10 µM unless noted
# RPMI-8226 leukemia = settings: 10 µM unless noted
# OVCAR-8 ovarian = settings: 10 µM unless noted
# OVCAR-5 ovarian = settings: 10 µM unless noted
# OVCAR-4 ovarian = settings: 10 µM unless noted
# SK-OV-3 ovarian = settings: 10 µM unless noted
# IGROV1 ovarian = settings: 10 µM unless noted
# OVCAR-3 ovarian = settings: 10 µM unless noted
# HS 578T breast = settings: 10 µM
# NCI/ADR-RES ovarian = settings: 10 µM unless noted
# T-47D breast = settings: 10 µM unless noted
# BT-549 breast = settings: 10 µM unless noted
# MDA-MB-435 melanoma = settings: 10 µM unless noted
# SW-620 colon = settings: 10 µM unless noted
# MCF7 breast = settings: 10 µM unless noted
# HCT-116 colon = settings: 10 µM unless noted
# HCC-2998 colon = settings: 10 µM unless noted
# KM12 colon = settings: 10 µM unless noted
Compound,growth (SR leukemia),growth (RPMI-8226 leukemia),growth (OVCAR-8 ovarian),growth (OVCAR-5 ovarian),growth (OVCAR-4 ovarian),growth (SK-OV-3 ovarian),growth (IGROV1 ovarian),growth (OVCAR-3 ovarian),growth (HS 578T breast),growth (NCI/ADR-RES ovarian),growth (T-47D breast),growth (BT-549 breast),growth (MDA-MB-435 melanoma),growth (SW-620 colon),growth (MCF7 breast),growth (HCT-116 colon),growth (HCC-2998 colon),growth (KM12 colon)
COCCCNCC(=O)Nc1c(C)cccc1C,100% (inactive),108% (inactive),107% (inactive),104% (inactive),111% (inactive),112% (inactive),140% (inactive),122% (inactive),124% (inactive),105% (inactive),103% (inactive),104% (inactive),112% (inactive),114% (inactive),114% (inactive),110% (inactive),122% (inactive),109% (inactive)
CC(=O)N[C@@H](CCC(N)=O)C(=O)O,104% (inactive),107% (inactive),98.8% (inactive),111% (inactive),111% (inactive),96.7% (inactive),84.9% (inactive),102% (inactive),81.7% (inactive),98.9% (inactive),107% (inactive),118% (inactive),99.6% (inactive),94.1% (inactive),98.8% (inactive),96.3% (inactive),99.5% (inactive),103% (inactive)
Cc1cc2nc3c(=O)[nH]c(=O)nc-3n(CC=O)c2cc1C,129% (inactive),140% (inactive),121% (inactive),96.2% (inactive),100% (inactive),106% (inactive),88.7% (inactive),106% (inactive),101% (inactive),111% (inactive),100% (inactive),113% (inactive),92.2% (inactive),99.9% (inactive),99% (inactive),106% (inactive),111% (inactive),107% (inactive)
COc1ccc(C(=O)C(C#N)c2cc(OC)c(OC)c(OC)c2)cc1 (centres undefined),71.5% (inactive),96.7% (inactive),93% (inactive),106% (inactive),102% (inactive),105% (inactive),110% (inactive),111% (inactive),105% (inactive),108% (inactive),98.3% (inactive),98.3% (inactive),101% (inactive),107% (inactive),99.6% (inactive),97.5% (inactive),100% (inactive),115% (inactive)
Cc1ccc(NC(=O)c2nc(S(C)=O)oc2-c2ccc(F)cc2)cc1Nc1nccc(-c2cccnc2)n1 (centres undefined),-14.7% (active),5.05% (active),37.9% (inactive),112% (inactive),108% (inactive),90.3% (inactive),33.1% (inactive),18.8% (inactive),82% (inactive),95.9% (inactive),40% (inactive),26.9% (inactive),82.5% (inactive),8.58% (active),50.7% (inactive),-53.3% (active),97.5% (inactive),50.1% (inactive)
COc1ccc(C(=O)c2c(N)nc3n2CCCC3)cc1OC,84.3% (inactive),99.3% (inactive),95.4% (inactive),111% (inactive),107% (inactive),105% (inactive),99.4% (inactive),109% (inactive),108% (inactive),107% (inactive),101% (inactive),93.9% (inactive),104% (inactive),101% (inactive),99% (inactive),91.9% (inactive),114% (inactive),101% (inactive)
NS(=O)(=O)c1ccc(N2N=C(c3cccs3)CC2c2ccccc2O)cc1 (centres undefined),1.1% (active),7.41% (active),9.96% (active),9.55% (active),60.8% (inactive),6.78% (active),12.7% (inactive),-20.6% (active),17.3% (inactive),27.3% (inactive),46.1% (inactive),-15.4% (active),-41.1% (active),19.3% (inactive),4.97% (active),3.06% (active),-8.11% (active),-15.8% (active)
CC(=O)Nc1ccc(Cl)cc1Cl,44.3% (inactive),121% (inactive),97.6% (inactive),102% (inactive),105% (inactive),108% (inactive),60.8% (inactive),118% (inactive),178% (inactive),115% (inactive),103% (inactive),120% (inactive),96% (inactive),116% (inactive),100% (inactive),105% (inactive),106% (inactive),112% (inactive)
CCCCCCCCCCCCCCCCS(=O)(=O)Nc1cc(C(=O)NN)cc(C(=O)NN)c1,56.9% (inactive),68% (inactive),77.5% (inactive),68.3% (inactive),48.1% (inactive),69.8% (inactive),66.3% (inactive),47.2% (inactive),81.2% (inactive),102% (inactive),42% (inactive),61.5% (inactive),89.9% (inactive),96% (inactive),72.1% (inactive),71.3% (inactive),48.2% (inactive),73% (inactive)
CCCc1n(Cc2ccc3ccccc3n2)cc[n+]1Cc1ccc2ccccc2c1,-0.784% (active),-7.06% (active),10.8% (inactive),5.17% (active),5.87% (active),0.843% (active),3.66% (active),-4% (active),24.4% (inactive),95.7% (inactive),-2.95% (active),-3.95% (active),-6.36% (active),15% (inactive),2.91% (active),1.31% (active),12.5% (inactive),-4.46% (active)
Nc1nc(N)c2cc(Sc3ccc(Cl)cc3)ccc2n1,7.93% (active),20.1% (inactive),34.8% (inactive),39.4% (inactive),70.2% (inactive),59.7% (inactive),22.9% (inactive),25.7% (inactive),45.4% (inactive),36.2% (inactive),56.4% (inactive),54.7% (inactive),28.6% (inactive),25.8% (inactive),19.7% (inactive),16.2% (inactive),6.07% (active),20.5% (inactive)
FC1(F)CCN(Cc2c[nH]c3cc(Cl)ccc23)C[C@H]1CCc1ccccc1,51.6% (inactive),34% (inactive),47.7% (inactive),80.5% (inactive),56.7% (inactive),84% (inactive),40.8% (inactive),54.6% (inactive),56.6% (inactive),37.2% (inactive),45.2% (inactive),56% (inactive),59.3% (inactive),38.8% (inactive),41.2% (inactive),22.8% (inactive),95.3% (inactive),60.8% (inactive)
COc1cc(C2C=C(C)N=C3SC=NN32)cc(OC)c1OC (centres undefined),102% (inactive),98.9% (inactive),92% (inactive),91.6% (inactive),103% (inactive),111% (inactive),118% (inactive),116% (inactive),106% (inactive),104% (inactive),109% (inactive),141% (inactive),104% (inactive),105% (inactive),98.9% (inactive),111% (inactive),102% (inactive),107% (inactive)
O=C(/C=C/c1ccccc1)C(Br)C(Br)c1ccccc1 (centres undefined),-28% (active),-42.2% (active),-20.7% (active),38.3% (inactive),13% (inactive),86.1% (inactive),-45.5% (active),-31.1% (active),100% (inactive),39.7% (inactive),-36.6% (active),-60.8% (active),-68.7% (active),-53.1% (active),-48.3% (active),-94.2% (active),51.8% (inactive),8.19% (active)
O=C(O)c1ccccc1N=Cc1ccccc1,95.9% (inactive),101% (inactive),106% (inactive),108% (inactive),107% (inactive),104% (inactive),101% (inactive),115% (inactive),106% (inactive),100% (inactive),101% (inactive),112% (inactive),95.2% (inactive),107% (inactive),109% (inactive),101% (inactive),102% (inactive),105% (inactive)
Cc1ccc(NC(=O)c2[nH]c(SCCN(C)C)nc2-c2ccc(F)cc2)cc1C#Cc1cnc2cccnn12,-35.9% (active),-6.17% (active),-12.2% (active),11.6% (inactive),-59.2% (active),98.5% (inactive),78.6% (inactive),102% (inactive),88.3% (inactive),11.1% (inactive),84.2% (inactive),94.8% (inactive),25.7% (inactive),0.0547% (active),23.1% (inactive),-64.3% (active),96.3% (inactive),-6.46% (active)
CC[C@H](Nc1nc(N)nc(N)c1Cl)c1nc2cccc(NCc3ccc(C(=O)NO)cc3)c2c(=O)n1-c1ccccc1,-5.94% (active),3.83% (active),-29.1% (active),21.9% (inactive),5.36% (active),-14.4% (active),-46.6% (active),-22.1% (active),20.9% (inactive),81.8% (inactive),6.8% (active),37.4% (inactive),-51.2% (active),19.9% (inactive),13% (inactive),-63.6% (active),-14.4% (active),-38.3% (active)
CCN1CCN(Cc2ccc(NC(=O)c3nc4ccc5[nH]ncc5c4c4c3CCCC4)cc2C(F)(F)F)CC1,-29.2% (active),-24.6% (active),-59.3% (active),48.9% (inactive),22.6% (inactive),91.7% (inactive),-47.6% (active),-70.5% (active),84.8% (inactive),18.8% (inactive),-69.3% (active),79.6% (inactive),-87.9% (active),-58.3% (active),-71.4% (active),-77.9% (active),-58.1% (active),4.08% (active)
